Laboratory results: PubChem BioAssay AID1780 (National Center for Advancing Translational Sciences (NCATS), 2009)
The source made the active and inactive calls. Calls follow the shape of the dose curve; as a rule, active = well fitted curve in the direction sought with a large enough effect; inactive = no such curve, though single readings can be large or run the other way.

The compounds below were run against Pyruvate kinase PKM (Homo sapiens) (UniProt P14618) (assay: Confirmation Concentration-Response Assay for Activators of Human Muscle isoform 1 Pyruvate Kinase). Conditions: purified hPK-M1, Kinase-Glo ATP luminescence, 1 h; series mostly up to 57.5 µM; activity change, positive = activation: at the top concentration.
Chain of Pyruvate kinase PKM (Homo sapiens) (P14618 whole entry, looked up, canonical isoform): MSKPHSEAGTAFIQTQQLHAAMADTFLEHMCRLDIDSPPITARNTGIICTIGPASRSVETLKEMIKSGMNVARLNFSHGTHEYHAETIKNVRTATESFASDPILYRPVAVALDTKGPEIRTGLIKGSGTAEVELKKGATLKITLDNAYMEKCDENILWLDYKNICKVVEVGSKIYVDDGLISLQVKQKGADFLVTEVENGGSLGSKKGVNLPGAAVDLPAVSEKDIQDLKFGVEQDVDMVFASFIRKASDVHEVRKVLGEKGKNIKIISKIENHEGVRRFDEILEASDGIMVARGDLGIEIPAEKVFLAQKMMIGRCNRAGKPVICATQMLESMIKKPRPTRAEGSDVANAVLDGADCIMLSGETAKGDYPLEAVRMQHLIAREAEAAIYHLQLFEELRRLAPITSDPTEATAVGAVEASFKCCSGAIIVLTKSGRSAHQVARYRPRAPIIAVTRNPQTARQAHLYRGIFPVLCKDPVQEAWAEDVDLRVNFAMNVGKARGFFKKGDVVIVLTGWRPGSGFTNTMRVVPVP
Source text: Confirmatory assay NIH Chemical Genomics Center [NCGC] Matthew G. Vander Heiden, M.D., Ph.D. [Harvard Medical School, 77 Avenue Louis Pasteur, Boston, MA 02115] NCGC Assay Overview: Human pyruvate kinase […] (hPK-M1) enzyme was supplied as a highly purified (>95% pure) preparation from Harvard Medical School and assayed for its ability to generate ATP from ADP using phosphoenolpyruvate (PEP) as a substrate. ATP generation was detected in a coupled reaction by luciferase-mediated luminescence, an ATP-dependent process. Pyruvate kinase substrates, PEP and ADP, were present in the assay at Km and approximately 10-fold below Km respectively. The enzyme was assayed at an intermediate level of activity to screen for both inhibitors and activators.
NCGC Assay Protocol Summary for M1-isoform: Three uL of substrate mix (at r.t.) in assay buffer (50 mM Imidazole pH7.2, 50 mM KCl, 7 mM MgCl2, 0.01% Tween 20, 0.05% BSA) was dispensed into white solid bottom 1,536 well microtiter plates so that the final concentrations of substrates in the assay were 0.1 mM ADP and 0.5 mM PEP. 23 nL of compound were delivered by a pin tool and 1 uL of enzyme mix (final concentration of 1 nM) in assay buffer (4 degree Celsius) was added. Plates were incubated at room temperature for 1 hour. Two uL of detection mix (Kinase-Glo, Promega; at 4 degree Celsius protected from light) was added and luminescence read by a ViewLux (Perkin Elmer) at 1 second exposure/plate. Data were normalized to the uninhibited (row 31). Additionally, a no enzyme and 5-fold enzyme control was dispensed in row 32, split equally between the two conditions.

outcome, inactive:
Cc1cc2[nH]c3c(=O)n(Cc4ccccc4F)ncc3c2s1
COc1ccc(S(=O)(=O)N2CCN(S(=O)(=O)c3c(F)cccc3F)CC2)cc1

Activity change, positive = activation, inactive:
O=C1CN(S(=O)(=O)c2ccc3c(c2)OCCO3)CCN1S(=O)(=O)c1c(F)cccc1F 6.84%
O=S(=O)(NC1CCN(S(=O)(=O)c2ccc3c(c2)OCCO3)C1)c1c(F)cccc1F (centres undefined) -2.48%
O=C(CN1C(=O)N/C(=C\c2cccn2-c2cccc(C(=O)O)c2)C1=O)Nc1ccccc1F 0.345%
O=S(=O)(NCCCCCCNS(=O)(=O)c1c(F)cccc1F)c1ccc2c(c1)OCCO2 4.36%
Cc1ccc(Cn2ncc3c4sc(C)cc4n(C)c3c2=O)cc1 -1.9%
C[C@H]1CN(S(=O)(=O)c2c(F)cccc2F)CCN1S(=O)(=O)c1ccc2c(c1)OCCO2 7.55%
N#Cc1ccc(S(=O)(=O)N2CCN(S(=O)(=O)c3ccc4c(c3)OCCO4)CC2)cc1 9.21%
O=C1CN(S(=O)(=O)c2c(F)cccc2F)CCN1S(=O)(=O)c1ccc2c(c1)OCCO2 5.79%
COc1ccc(Cn2ncc3c4sc(C)cc4n(C)c3c2=O)cc1 -0.115%
Cc1cc2c(s1)c1cnn(Cc3ccc(-c4ccccc4)cc3)c(=O)c1n2C 1.85%
O=S(=O)(NCCCCCNS(=O)(=O)c1c(F)cccc1F)c1ccc2c(c1)OCCO2 1.5%
Cc1cc2c(s1)c1cnn(Cc3ccc(C(F)(F)F)cc3)c(=O)c1n2C 0.64%
Cc1cc2c(s1)c1cnn(Cc3cccc(F)c3F)c(=O)c1n2C -2.21%
Cn1c2ccsc2c2ncn(Cc3ccccc3F)c(=O)c21 -6.76%
O=S(=O)(NC1CCN(S(=O)(=O)c2c(F)cccc2F)CC1)c1ccc2c(c1)OCCO2 7.34%
C[C@@H]1CN(S(=O)(=O)c2ccc3c(c2)OCCO3)CCN1S(=O)(=O)c1c(F)cccc1F 12%
Cc1cc2c(s1)c1cnn(Cc3ccc(C(C)C)cc3)c(=O)c1n2C 1.66%
